Assay [1] concerns the target Guanine nucleotide-binding protein G(i) subunit alpha-1 (Homo sapiens) (UniProt P63096). Nature of the assay: qHTS Assay for Inhibitors of RGS12 GoLoco Motif Activity (Green Fluorophore) (AID 879).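 Also: 0% = labeled peptide with Gαi1 and full inhibition = labeled peptide alone without protein; negative values mean loss of peptide binding seen as reduced polarization.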 The procedure, abridged: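 Fluorescence polarization assay: 50 nM Gαi1 with 10 nM FITC-labeled RGS12 GoLoco peptide in 10 mM Tris pH 7.5, 150 mM NaCl, 0.1 mM GDP, 0.05% NP40, 10 min at room temperature with compound.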

In assay [2] the target is Cytochrome P450 3A4 (Homo sapiens) (UniProt P08684). The experiment in a line: qHTS Assay for Inhibitors and Substrates of Cytochrome P450 3A4 (AID 884). Also: series mostly up to about 57 µM; % is scaled to controls: 0 for no effect and ±100 for the full control effect; nearly all actives have a fitted effect of over 50% in size. The procedure, abridged: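 20 nM human CYP3A4 with 25 uM Luciferin-PPXE (at KM) in 200 mM KPO4, preincubated 10 min with compound; NADPH regeneration started a 60 min RT reaction. Luciferin detected by luminescence, normalized to 57 uM ketoconazole as full inhibition.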

Assay [3] is described as follows: Confirmation and Secondary Assay for Modulators of Hemoglobin Beta Chain Splicing at IVS2 654 locus (AID 910).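 Also: per-well total GFP intensity by laser scanning cytometry after 2-day treatment; % of control where 0% means no effect.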 In a few lines: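 HeLa cells stably carrying EGFP interrupted by mutant beta-globin IVS2-654 intron (CMV-driven) were treated with compound for 2 days at 37C; corrected splicing was scored as total peak GFP intensity per well (488 nm excitation, 500-520 nm emission).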

Assay [4] is described as follows: Confirmation and Secondary Assay for Modulators of Hemoglobin Beta Chain Splicing at IVS2 705 locus (AID 930).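 Also: HeLa cells stably expressing the EGFP-705 splicing reporter; series mostly up to about 46 µM; % of control where 0% means no effect.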 The procedure, abridged: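 Assay measures total GFP intensity per well in HeLa EGFP-705 cells after 2 days with compound; mis-splicing normally truncates EGFP, so fluorescence indicates corrected splicing.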
Assay [5] deals with Pyruvate kinase (Leishmania mexicana) (UniProt Q27686). The experiment in a line: qHTS Validation Assay for Inhibitors of Leishmania Mexicana Pyruvate Kinase (AID 945).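 Also: 0% = DMSO only neutral control wells.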 In a few lines:
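Pyruvate kinase activity of E451W LmPYK (0.2 nM) was followed as ATP output after 1 h at room temperature with 0.5 mM PEP and 0.1 mM ADP, detected by PKLight luminescence.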

A short description of assay [6]: Cellular Toxicity (caspase-3) NIH 3T3 (AID 666).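 Also: caspase signal read after 16 h compound exposure; 0% = DMSO basal and 100% = 100 µM tamoxifen stimulation.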 The procedure, abridged:
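Concentration-response qHTS in NIH 3T3 mouse fibroblasts scores caspase-3/7 activation as rising luminescence after 16 hr compound exposure. Signals are scaled between DMSO-only and 100 uM tamoxifen.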

Assay [7] in a line: Cellular Toxicity (caspase-3) Renal Proximal Tubule (AID 667).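 Also: cells exposed to compound for 16 hours at 37 °C before detection; 0% = DMSO basal and 100% = 10 µM staurosporine.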 The procedure, abridged: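 Primary rat proximal tubule cells, 1000/well, 5 h plating at 37 °C, then compound 16 h at 37 °C. Caspase-Glo 3/7 reagent, 1 h RT, luminescence. Normalized to DMSO (basal) and 10 uM staurosporine (100%); Hill-fit AC50.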
The target in assay [8] is Cytochrome P450 3A4 (Homo sapiens) (UniProt P08684). The experiment in a line: qHTS Assay for Activators of Cytochrome P450 3A4 (AID 885). Also: nearly all actives have a fitted effect of over 65% in size. In a few lines: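 Steps: enzyme/substrate mix dispensed; compound added, 10 min RT; NADPH regeneration solution added, 60 min RT; luciferin detection buffer stops reaction; 20 min later luminescence measured.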
The target in assay [9] is Cytochrome P450 2D6 (Homo sapiens) (UniProt P10635). Nature of the assay: qHTS Assay for Inhibitors and Substrates of Cytochrome P450 2D6 (AID 891). Also: nearly all actives have a fitted effect of over 60% in size. Also: potency is read from the fitted curve at half-maximal effect. In a few lines:
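Human CYP2D6 (5 nM) with 30 uM Luciferin-ME EGE (at Km) in 100 mM KPO4, compound preincubated 10 min, then NADPH regeneration system for 60 min at room temperature. Luciferin read by luminescence; normalized to 1.43 uM quinidine.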

A short description of assay [10]: Cell Viability - LYMP2-001 (AID 921).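 Also: series mostly up to about 92 µM; 0% = DMSO only and full inhibition = tetraoctylammonium bromide control wells; nearly all actives have a fitted effect of over 70% in size.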 In a few lines:
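Human lymphoblastoid cells (Coriell), 2500 per well, were preincubated 5 hr at 37 C, then exposed to compounds in complete medium for 24 hr at 37 C. Cellular ATP was read by CellTiter-Glo luminescence; AC50 from Hill fits of concentration-response data.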

A short description of assay [11]: MultiTox-Fluor Cytotoxicity Assay - LYMP1-001 - Dead Cells (AID 946). Also: potency is read from the fitted curve at half-maximal effect. In a few lines:
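Seed 2500 LYMP1-001 cells/well, incubate 5 hr at 37 C; add compound, 16 hr at 37 C; add MultiTox-Fluor reagent, 60 min RT; read dead-cell fluorescence Ex/Em=485/520. Normalize to DMSO and 15 uM tetraoctylammonium bromide.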

The nature of assay [12]: MultiTox-Fluor Cytotoxicity Assay - LYMP1-001 - Live Cells (AID 947).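 Also: 0% = DMSO only and full inhibition = tetraoctylammonium bromide control.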
The target in assay [13] is Cytochrome P450 2C9 (Homo sapiens) (UniProt P11712). The experiment in a line: qHTS Assay for Inhibitors and Substrates of Cytochrome P450 2C9 (AID 883). Also: nearly all actives have a fitted effect of over 60% in size. Also: potency is read from the fitted curve at half-maximal effect. The procedure, abridged: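 CYP2C9 deoxyluciferin hydroxylation, 37C, 60 min with NADPH regeneration; 10nM enzyme, 100uM Luciferin-H (KM). Glo detection reagent stopped reaction; luminescence normalized to sulphaphenazole (57uM) full inhibition.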

Assay [14] addresses Cytochrome P450 2C19 (Homo sapiens) (UniProt P33261). Nature of the assay: qHTS Assay for Inhibitors and Substrates of Cytochrome P450 2C19 (AID 899). Also: nearly all actives have a fitted effect of over 60% in size. Also: potency is read from the fitted curve at half-maximal effect. The procedure, abridged:
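In 50mM KPO4, the reaction held 5nM enzyme and KM-level (10uM) Luciferin-H EGE; it ran 60 min at 37C after NADPH regeneration and a 10 min compound preincubation. Luminescence values were scaled to 57uM ketoconazole as complete inhibition.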
A general note: In qHTS, concentration-response curves come from the screen itself.

The target in assay [15] is Muscarinic acetylcholine receptor M1 (Rattus norvegicus) (UniProt P08482). The experiment in a line: qHTS Assay for Antagonists of Acetylcholine Muscarinic M1 Receptor: Kinetic Measurement of Intracellular Calcium Response (AID 943).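 Also: Fluo-4 calcium signal as peak divided by basal fluorescence over 4 min; series mostly up to about 35 µM; nearly all actives have a fitted effect of over 75% in size.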 The procedure, abridged:
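Intracellular calcium flux, recorded with Fluo-4 in a kinetic plate reader, served as signal; the response to carbachol at EC80 (100 nM final) was taken as maximal over minimal fluorescence after a 10 min compound pre-incubation in rat M1-CHO cells.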

Assay [16] has the same target. The experiment in a line: qHTS Assay for Antagonists of Acetylcholine Muscarinic M1 Receptor: Measurement of IP-One Response (AID 944). Also: nearly all actives have a fitted effect of over 75% in size. In a few lines:
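Steps: plate transfected CHO-M1 cells overnight; add test compound, 10 min; add carbachol (200 nM, EC80) in stimulation buffer with LiCl; incubate 30 min; add labelled IP1 tracer and anti-IP1 antibody in lysis buffer; read HTRF after 10 min.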

Assay [17] in a line: qHTS Assay for Identification of Small Molecule Antagonists for NFkB Signaling Pathway (AID 895; active = well fitted inhibition curve with a large enough effect in the signal ratio, with a control signal flat, not every such curve was filed as active; the % refers to the signal ratio; also: % is scaled to controls: 0 for no effect and ±100 for the full control effect). The procedure, abridged: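 NFkB-bla ME-180 cervical carcinoma cells with beta-lactamase reporter under NFkB response element; compounds added, then TNF alpha at 10 pM final (EC50), 5 h at 37 C. LiveBLAzer substrate 2 h, room temperature; emission 460/530 nm at 405 nm excitation.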

A short description of assay [18]: qHTS Assay for Identification of Small Molecule Agonists for Thrombopoietin (TPO) Signaling Pathway (AID 917). Also: % is scaled to controls: 0 for no effect and ±100 for the full control effect. In a few lines:
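Murine Ba/F3 cells stably expressing human TPO receptor and a Glycoprotein IIb promoter–luciferase reporter were IL-3-starved overnight, then treated with compounds plus TPO (26 pM final, its EC50) for 24 hrs at 37 C; luminescence was read.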

Assay [19] in a line: qHTS Assay for Identification of Small Molecule Agonists for Hypoxia Response Element Signaling Pathway (AID 914; active = well fitted activation curve with a large enough effect in the signal ratio, with a control signal flat, not every such curve was filed as active; the % refers to the signal ratio; also: % of control where 0% means no effect). The settings on record: ME-180 (cervical carcinoma) HRE-bla reporter, beta-lactamase ratio, CoCl2, 17 h; hits give high values. In a few lines:
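Compounds in a titration series were added to ME-180 reporter cells alongside an EC50 level of CoCl2. After 17 hours, beta-lactamase activity was read as the 460nm/530nm emission ratio of CCF4, giving AC50 values.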

“And” between values parts separate entries of the source, which are not always exact repeats. Identical values can stand only once. Values without a mark were called inactive. Records with an inconclusive call do not appear. The source made the active and inactive calls. Unless noted, calls follow the shape of the dose curve; as a rule, active = well fitted curve in the direction sought with a large enough effect; inconclusive = small, poorly fitted or top-dose-only effect, or another doubt; inactive = no such curve, though single readings can be large; an effect the other way counts as inactive or inconclusive.

Chain of Cytochrome P450 2D6 (Homo sapiens) (P10635 whole entry, looked up): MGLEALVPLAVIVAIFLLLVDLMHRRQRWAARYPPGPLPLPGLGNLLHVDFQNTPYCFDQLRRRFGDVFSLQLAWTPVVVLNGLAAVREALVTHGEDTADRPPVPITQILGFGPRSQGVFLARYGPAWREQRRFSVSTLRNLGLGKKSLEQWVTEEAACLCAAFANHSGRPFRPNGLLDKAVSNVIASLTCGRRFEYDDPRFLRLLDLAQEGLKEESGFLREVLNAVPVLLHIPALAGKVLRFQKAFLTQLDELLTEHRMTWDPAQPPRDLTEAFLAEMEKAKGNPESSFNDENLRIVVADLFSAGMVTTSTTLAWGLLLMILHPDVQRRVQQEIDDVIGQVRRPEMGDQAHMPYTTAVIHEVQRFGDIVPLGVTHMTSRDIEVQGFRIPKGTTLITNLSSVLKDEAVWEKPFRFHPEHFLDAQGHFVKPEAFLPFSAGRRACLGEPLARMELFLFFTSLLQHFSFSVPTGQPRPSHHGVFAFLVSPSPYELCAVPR
Chain of Cytochrome P450 2C9 (Homo sapiens) (P11712 whole entry, looked up): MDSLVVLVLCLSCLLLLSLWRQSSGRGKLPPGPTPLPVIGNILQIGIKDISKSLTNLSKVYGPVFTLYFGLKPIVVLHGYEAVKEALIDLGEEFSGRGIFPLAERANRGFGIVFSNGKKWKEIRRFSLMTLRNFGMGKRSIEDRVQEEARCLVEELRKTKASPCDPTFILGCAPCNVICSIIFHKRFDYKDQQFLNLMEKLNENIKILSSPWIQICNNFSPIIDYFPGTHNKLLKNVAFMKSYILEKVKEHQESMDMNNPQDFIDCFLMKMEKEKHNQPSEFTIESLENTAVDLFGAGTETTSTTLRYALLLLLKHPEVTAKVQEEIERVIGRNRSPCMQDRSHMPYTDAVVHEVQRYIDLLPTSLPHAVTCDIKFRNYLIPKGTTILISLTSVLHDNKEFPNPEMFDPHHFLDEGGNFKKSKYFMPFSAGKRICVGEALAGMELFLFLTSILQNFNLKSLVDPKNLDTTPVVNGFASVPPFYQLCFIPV
Chain of Cytochrome P450 2C19 (Homo sapiens) (P33261 whole entry, looked up): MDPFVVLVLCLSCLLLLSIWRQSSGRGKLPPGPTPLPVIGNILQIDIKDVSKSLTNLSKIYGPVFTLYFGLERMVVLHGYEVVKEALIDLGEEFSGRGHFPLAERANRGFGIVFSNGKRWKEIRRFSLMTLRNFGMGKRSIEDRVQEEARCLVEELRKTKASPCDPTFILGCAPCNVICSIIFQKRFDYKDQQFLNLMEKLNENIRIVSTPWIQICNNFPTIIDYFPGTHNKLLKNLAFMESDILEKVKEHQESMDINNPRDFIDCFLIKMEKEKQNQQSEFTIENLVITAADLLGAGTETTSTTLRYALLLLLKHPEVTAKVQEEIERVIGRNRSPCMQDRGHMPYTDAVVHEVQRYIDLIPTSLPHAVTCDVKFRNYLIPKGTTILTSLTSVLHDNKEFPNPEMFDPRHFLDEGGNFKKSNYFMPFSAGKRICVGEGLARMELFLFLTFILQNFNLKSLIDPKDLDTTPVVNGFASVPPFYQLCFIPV
Chain of Pyruvate kinase (Leishmania mexicana) (Q27686 2-499 E452W): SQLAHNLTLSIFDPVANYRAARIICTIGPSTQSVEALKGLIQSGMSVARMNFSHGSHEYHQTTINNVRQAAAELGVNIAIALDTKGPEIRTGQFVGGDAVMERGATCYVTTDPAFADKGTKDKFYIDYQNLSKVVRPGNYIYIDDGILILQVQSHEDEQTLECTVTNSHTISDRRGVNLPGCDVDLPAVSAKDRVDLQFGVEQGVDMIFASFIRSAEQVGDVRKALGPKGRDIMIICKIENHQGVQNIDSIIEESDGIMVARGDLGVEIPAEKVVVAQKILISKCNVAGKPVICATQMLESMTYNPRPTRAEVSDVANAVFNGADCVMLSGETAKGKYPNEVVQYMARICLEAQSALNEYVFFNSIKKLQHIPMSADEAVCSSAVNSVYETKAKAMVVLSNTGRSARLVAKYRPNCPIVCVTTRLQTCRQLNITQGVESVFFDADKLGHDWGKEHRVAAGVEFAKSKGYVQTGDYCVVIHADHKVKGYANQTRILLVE
Chain of Cytochrome P450 3A4 (Homo sapiens) (P08684 whole entry, looked up): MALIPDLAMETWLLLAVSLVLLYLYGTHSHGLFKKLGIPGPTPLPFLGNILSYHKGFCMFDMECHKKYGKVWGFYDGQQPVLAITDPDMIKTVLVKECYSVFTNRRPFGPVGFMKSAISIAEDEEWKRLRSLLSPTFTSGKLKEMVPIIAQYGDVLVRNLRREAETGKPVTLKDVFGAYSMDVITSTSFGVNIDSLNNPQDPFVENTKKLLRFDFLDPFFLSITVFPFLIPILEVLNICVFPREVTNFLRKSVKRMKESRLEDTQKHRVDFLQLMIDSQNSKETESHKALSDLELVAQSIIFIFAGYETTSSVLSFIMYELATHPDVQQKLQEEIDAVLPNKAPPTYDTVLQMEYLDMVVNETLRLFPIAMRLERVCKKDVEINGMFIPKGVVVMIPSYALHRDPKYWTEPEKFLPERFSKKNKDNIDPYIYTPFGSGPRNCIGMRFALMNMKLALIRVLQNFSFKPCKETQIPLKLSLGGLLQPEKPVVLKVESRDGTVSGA
Chain of Guanine nucleotide-binding protein G(i) subunit alpha-1 (Homo sapiens) (P63096 whole entry, looked up): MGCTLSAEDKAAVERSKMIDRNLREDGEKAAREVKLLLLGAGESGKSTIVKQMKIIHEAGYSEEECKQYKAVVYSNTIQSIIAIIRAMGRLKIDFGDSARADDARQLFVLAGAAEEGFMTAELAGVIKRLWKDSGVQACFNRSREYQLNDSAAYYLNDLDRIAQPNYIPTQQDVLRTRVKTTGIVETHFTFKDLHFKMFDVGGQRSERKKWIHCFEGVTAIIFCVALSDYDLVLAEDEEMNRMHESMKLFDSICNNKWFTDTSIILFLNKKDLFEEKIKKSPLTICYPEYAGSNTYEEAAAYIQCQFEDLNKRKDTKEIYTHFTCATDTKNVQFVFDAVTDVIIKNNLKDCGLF
Chain of Muscarinic acetylcholine receptor M1 (Rattus norvegicus) (P08482 whole entry, looked up): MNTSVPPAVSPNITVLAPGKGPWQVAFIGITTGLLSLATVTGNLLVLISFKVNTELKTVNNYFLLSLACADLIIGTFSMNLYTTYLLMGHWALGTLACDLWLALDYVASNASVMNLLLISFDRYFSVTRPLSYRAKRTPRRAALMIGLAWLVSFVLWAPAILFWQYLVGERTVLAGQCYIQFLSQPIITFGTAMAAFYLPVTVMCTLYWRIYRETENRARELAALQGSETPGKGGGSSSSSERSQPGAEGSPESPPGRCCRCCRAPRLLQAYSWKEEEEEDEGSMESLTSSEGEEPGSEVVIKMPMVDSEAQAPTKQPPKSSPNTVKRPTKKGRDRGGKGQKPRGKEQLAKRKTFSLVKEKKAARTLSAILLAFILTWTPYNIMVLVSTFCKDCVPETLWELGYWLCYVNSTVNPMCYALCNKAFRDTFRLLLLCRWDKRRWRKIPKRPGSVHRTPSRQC

Consider `CC(C)Cc1ccc(C(C)C(=O)O)cc1` (stereo not drawn), for which the Potency entry in assay [1], in assay [3] and in [5] was “inactive” in each case. The molecule was classed as inactive in [2] and in assay [4].
`CC(C)C(=O)Nc1ccc([N+](=O)[O-])c(C(F)(F)F)c1`: the molecule was called inactive in assay [6], in assay [7], in [10], in [4] and in assay [12]. Moreover, the Potency entry in [8], in [9], in [5] and in [11] was “inactive” throughout.
With `O=C1N(c2ccccc2)c2ccccc2C1(Cc1ccncc1)Cc1ccncc1`, the Potency entry in assay [1], in assay [9], in assay [15], in assay [16] and in [5] was “inactive” in each case. Moreover, the Potency is 3.98 µM (active) and 7.94 µM (active) in [13]; 3.16 µM (active) and 199 nM (active) in assay [14].
As for `COc1ccc2[nH]cc(CCNC(C)=O)c2c1`, the outcome in assay [6], in [7], in assay [10], in [4] and in [12] was inactive. Moreover, the Potency result in assay [17], in assay [16], in [5] and in [11] was “inactive” throughout.
For the molecule `O=C(C1CCCCC1)N1CC(=O)N2CCc3ccccc3C2C1` (stereo not drawn), the Potency result in [1], in assay [8] and in [17] was “inactive” each time. Moreover, in assay [4], the molecule was classed as inactive.
Take `COc1cc2c(c(OC)c1OC)-c1ccc(OC)c(=O)cc1[C@@H](NC(C)=O)CC2`: the result in assay [6] and in assay [7] was inactive. For the same molecule, the Potency result in assay [17], in [16] and in assay [5] was “inactive” throughout. In addition, the Potency in assay [11] was 63.1 nM (active) and 100 nM (active).
As for `CCC1(c2ccccc2)C(=O)NCNC1=O`, the molecule was classed as inactive in assay [6], in [7], in [2], in assay [10], in [4] and in assay [12]. Also, the Potency result in assay [13], in [9], in assay [17], in assay [14], in assay [3] and in assay [11] was “inactive” throughout.
As to `C[C@](N)(Cc1ccc(O)c(O)c1)C(=O)O`, the Potency result in assay [1], in assay [8], in [17], in assay [18] and in assay [5] was “inactive” in each case.
For the molecule `CC(C)NCC(O)c1ccc(O)c(O)c1` (stereo not drawn), the molecule was called inactive in assay [6], in assay [7], in [10], in assay [4] and in [12]. Besides, the Potency entry in [11] was “inactive”.
In the case of `CS(=O)(=O)Nc1ccc([N+](=O)[O-])cc1Oc1ccccc1`, the Potency entry in [1], in [8], in assay [9], in [17], in [14] and in assay [3] was “inactive” each time. Also, the Potency in [13] was 10 µM (active) and 3.16 µM (active). The molecule was called inactive in [4].
Turning to `Nc1ccn([C@H]2CC[C@@H](CO)O2)c(=O)n1`, the result in assay [6], in [7], in assay [2], in assay [10], in assay [4] and in assay [12] was inactive. For the same molecule, the Potency entry in assay [1], in assay [18], in [15], in assay [16], in assay [5] and in assay [11] was “inactive” in each case.
As to `Nc1c2c(nc3ccccc13)CCCC2`, the call in assay [6], in [7], in assay [10], in assay [4] and in assay [12] was inactive. In addition, the Potency entry in [8], in assay [5] and in assay [11] was “inactive” throughout. Besides, in assay [9], the Potency is 5.01 µM (active).
For the molecule `N[C@@H](Cc1c[nH]c2ccc(O)cc12)C(=O)O`, the result in [6], in assay [7], in [10] and in assay [12] was inactive. Besides, the Potency entry in assay [13], in assay [8], in [9], in assay [14], in [16] and in assay [5] was “inactive” throughout. Further, the Potency entry in assay [11] is “inactive”.
For `NS(=O)(=O)c1cc2c(cc1Cl)NCNS2(=O)=O`, the molecule was called inactive in [6], in [7], in assay [10], in assay [4] and in assay [12]. In addition, the Potency entry in assay [1], in assay [5] and in [11] was “inactive” each time.
Regarding `NCCS(=O)(=O)O`, the result in assay [6], in [7], in assay [10] and in assay [12] was inactive. The Potency result in [15], in assay [16], in assay [5] and in [11] was “inactive” each time.
On to `O=c1[nH]cc(F)c(=O)[nH]1`, for which the call in assay [6], in [7], in [2], in assay [10], in [4] and in [12] was inactive. Further, the Potency entry in [1], in assay [13], in assay [9], in [14], in [5] and in assay [11] was “inactive” in each case.
With `Cc1cn([C@H]2C=C[C@@H](CO)O2)c(=O)[nH]c1=O`, the call in assay [6], in assay [7], in assay [2], in assay [10] and in [12] was inactive. Besides, the Potency result in assay [1], in [5] and in assay [11] was “inactive” each time.
`Cn1c(=O)c2c(ncn2C)n(C)c1=O`: the result in [6], in assay [7], in assay [2], in [10], in assay [4] and in assay [12] was inactive. Besides, the Potency entry in assay [1], in [13], in assay [9], in assay [14], in assay [16] and in assay [11] was “inactive” throughout. The activation in assay [19] is -1.38%.
For `Cc1ccc(-c2cc(C(F)(F)F)nn2-c2ccc(S(N)(=O)=O)cc2)cc1`, the outcome in assay [6], in assay [7], in [10] and in [4] was inactive. The Potency result in assay [3] and in [11] was “inactive” throughout.

The record behind these values is PubChem BioAssay (NCATS).
